# Measured values as given in PubChem BioAssay.
# Values without a mark were called inactive. The list shows a part of the results. Active and inactive are the calls of the source. Unless noted, no stated cut-off is given here; in the data, active means inhibition above about 30%; inactive means the rest.
# Columns and labels:
# [1] = target: Nuclear receptor coactivator 3 (Homo sapiens) (UniProt Q9Y6Q9); test: NCOA3 GAL4-fusion reporter inhibition – cell-based, luminescence, quadruplicate, confirmation (AID 588792;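 active means mean inhibition over 43.08%, the solvent-only control mean plus 3 SD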;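 further: 0% = DMSO treated cells and 100% = gossypol at 36 µM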); details: HEK293 GAL4-SRC3 luciferase reporter, at 3.6 µM, active compounds read high
# [2] = test system: transactivating tegument protein VP16 (Human herpesvirus 1), Gal4-VP16 luciferase reporter; test: repression of VP16-driven luciferase reporter – cell-based, luminescence, high throughput, counter-screen for SRC3 inhibitor project (AID 588794); details: mammalian cells, at 3.6 µM, active compounds read high
# [3] = test system: transactivating tegument protein VP16 (Human herpesvirus 1); test: compounds suppressing VP16-driven luciferase signal – cell-based, luminescence, single concentration, counter-screen for SRC2 inhibitor project (AID 652007; in the data active means inhibition above about 36%); details: cell-based VP16 transactivation luciferase reporter, at 8.9 µM, active compounds read high
# [4] = target: Nuclear receptor coactivator 2 (Homo sapiens) (UniProt Q15596); test: inhibition of GAL4-SRC2 driven luciferase expression – cell-based, luminescence, HEK293, triplicate, confirmation (AID 652008;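 active means mean inhibition above 46.5%, the solvent-only control mean plus 3 SD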;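 further: 0% = DMSO-treated cells and 100% = Gossypol at 36 µM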); details: HEK293 GAL4-SRC2 luciferase reporter, at 8.9 µM, active compounds read high
# [5] = target: Nuclear receptor coactivator 1 (Homo sapiens) (UniProt Q15788); test: NCOA1 GAL4-fusion reporter inhibition – cell-based, luminescence, quadruplicate, confirmation (AID 588820;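 active means mean inhibition above 46.68%, the untreated control wells mean plus 3 SD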;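 further: 0% = DMSO wells and 100% = gossypol 36 µM treated wells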); details: HEK293 GAL4-SRC1 luciferase reporter, at 3.6 µM, active compounds read high
# [6] = repression of VP16-driven luciferase reporter – cell-based, luminescence, high throughput, counter-screen for SRC1 inhibitor project (AID 588824; in the data active means inhibition above about 25%); details: cell-based VP16 transactivation luciferase luminescence; at 3.6 µM; active compounds read high
# [7] = VP16-driven transactivation reporter suppression – cell-based, luminescence, HEK293, counter-screen for COUP-TFII antagonist project (AID 687007; in the data active means inhibition above about 13%); details: HEK293 Gal4-VP16 luciferase reporter, at 8.5 µM, active compounds read high
# [8] = target: COUP transcription factor 2 (Homo sapiens) (UniProt P24468); test: retest of COUP-TFII reporter suppressors – cell-based, luciferase reporter, HEK293, triplicate, confirmation (AID 687008;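 active means mean inhibition over three repeats above a set limit taken from the earlier primary screen, cut at about 38% in these data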;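 further: 100% = cells given the luciferase reporter alone without the COUP-TF2 vector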); details: HEK293 NGFI-A luciferase reporter, luminescence; at 8.5 µM; active compounds read high
# Chain of COUP transcription factor 2 (Homo sapiens) (P24468 whole entry, looked up): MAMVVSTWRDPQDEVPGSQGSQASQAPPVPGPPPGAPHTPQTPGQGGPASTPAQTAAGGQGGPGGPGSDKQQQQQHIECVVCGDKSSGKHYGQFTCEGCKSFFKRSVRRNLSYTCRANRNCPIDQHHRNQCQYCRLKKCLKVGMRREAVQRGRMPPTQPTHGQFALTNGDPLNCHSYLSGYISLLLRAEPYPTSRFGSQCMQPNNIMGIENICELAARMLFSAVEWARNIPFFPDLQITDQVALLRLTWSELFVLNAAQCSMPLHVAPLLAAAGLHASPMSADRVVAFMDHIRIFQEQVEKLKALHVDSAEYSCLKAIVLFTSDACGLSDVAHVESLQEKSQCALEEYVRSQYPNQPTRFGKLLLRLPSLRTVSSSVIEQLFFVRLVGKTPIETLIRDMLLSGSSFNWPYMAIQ
# Chain of Nuclear receptor coactivator 2 (Homo sapiens) (Q15596 whole entry, looked up, the tested form may be a part): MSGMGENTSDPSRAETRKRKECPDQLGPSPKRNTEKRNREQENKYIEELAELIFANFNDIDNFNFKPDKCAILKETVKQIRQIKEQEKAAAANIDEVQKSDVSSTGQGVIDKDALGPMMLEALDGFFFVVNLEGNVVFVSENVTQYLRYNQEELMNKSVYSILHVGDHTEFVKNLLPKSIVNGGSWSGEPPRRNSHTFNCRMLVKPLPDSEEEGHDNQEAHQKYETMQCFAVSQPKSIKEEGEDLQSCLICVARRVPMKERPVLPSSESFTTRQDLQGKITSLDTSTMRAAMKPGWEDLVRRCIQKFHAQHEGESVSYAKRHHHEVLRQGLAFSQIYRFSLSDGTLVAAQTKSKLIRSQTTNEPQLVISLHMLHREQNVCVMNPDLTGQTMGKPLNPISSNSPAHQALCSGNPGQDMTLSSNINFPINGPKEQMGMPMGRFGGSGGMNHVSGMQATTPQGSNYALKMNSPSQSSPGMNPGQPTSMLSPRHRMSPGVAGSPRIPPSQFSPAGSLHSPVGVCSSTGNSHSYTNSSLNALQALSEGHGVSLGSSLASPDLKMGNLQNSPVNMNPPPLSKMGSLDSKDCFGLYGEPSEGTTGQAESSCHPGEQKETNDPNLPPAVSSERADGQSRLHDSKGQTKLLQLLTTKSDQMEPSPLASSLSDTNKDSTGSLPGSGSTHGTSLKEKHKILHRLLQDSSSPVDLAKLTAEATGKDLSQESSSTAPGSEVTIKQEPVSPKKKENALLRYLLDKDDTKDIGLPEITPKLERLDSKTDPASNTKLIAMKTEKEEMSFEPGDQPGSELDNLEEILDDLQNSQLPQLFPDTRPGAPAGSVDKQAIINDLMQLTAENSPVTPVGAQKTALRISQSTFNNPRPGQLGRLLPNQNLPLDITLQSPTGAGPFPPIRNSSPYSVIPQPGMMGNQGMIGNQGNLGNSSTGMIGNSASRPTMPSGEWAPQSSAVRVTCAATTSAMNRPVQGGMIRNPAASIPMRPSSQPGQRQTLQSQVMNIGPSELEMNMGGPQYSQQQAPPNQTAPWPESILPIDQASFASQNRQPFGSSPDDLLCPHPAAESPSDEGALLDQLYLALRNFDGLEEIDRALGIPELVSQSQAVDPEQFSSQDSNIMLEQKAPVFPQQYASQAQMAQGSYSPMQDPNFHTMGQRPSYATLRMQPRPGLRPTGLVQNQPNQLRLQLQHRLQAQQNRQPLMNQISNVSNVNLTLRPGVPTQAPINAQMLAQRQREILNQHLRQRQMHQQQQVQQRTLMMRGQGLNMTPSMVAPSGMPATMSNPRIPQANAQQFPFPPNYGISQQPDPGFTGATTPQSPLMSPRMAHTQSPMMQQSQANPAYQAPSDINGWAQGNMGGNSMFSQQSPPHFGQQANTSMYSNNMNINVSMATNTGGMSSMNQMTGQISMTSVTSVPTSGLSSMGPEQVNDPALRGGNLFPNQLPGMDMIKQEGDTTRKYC
# Chain of Nuclear receptor coactivator 1 (Homo sapiens) (Q15788 whole entry, looked up, the tested form may be a part): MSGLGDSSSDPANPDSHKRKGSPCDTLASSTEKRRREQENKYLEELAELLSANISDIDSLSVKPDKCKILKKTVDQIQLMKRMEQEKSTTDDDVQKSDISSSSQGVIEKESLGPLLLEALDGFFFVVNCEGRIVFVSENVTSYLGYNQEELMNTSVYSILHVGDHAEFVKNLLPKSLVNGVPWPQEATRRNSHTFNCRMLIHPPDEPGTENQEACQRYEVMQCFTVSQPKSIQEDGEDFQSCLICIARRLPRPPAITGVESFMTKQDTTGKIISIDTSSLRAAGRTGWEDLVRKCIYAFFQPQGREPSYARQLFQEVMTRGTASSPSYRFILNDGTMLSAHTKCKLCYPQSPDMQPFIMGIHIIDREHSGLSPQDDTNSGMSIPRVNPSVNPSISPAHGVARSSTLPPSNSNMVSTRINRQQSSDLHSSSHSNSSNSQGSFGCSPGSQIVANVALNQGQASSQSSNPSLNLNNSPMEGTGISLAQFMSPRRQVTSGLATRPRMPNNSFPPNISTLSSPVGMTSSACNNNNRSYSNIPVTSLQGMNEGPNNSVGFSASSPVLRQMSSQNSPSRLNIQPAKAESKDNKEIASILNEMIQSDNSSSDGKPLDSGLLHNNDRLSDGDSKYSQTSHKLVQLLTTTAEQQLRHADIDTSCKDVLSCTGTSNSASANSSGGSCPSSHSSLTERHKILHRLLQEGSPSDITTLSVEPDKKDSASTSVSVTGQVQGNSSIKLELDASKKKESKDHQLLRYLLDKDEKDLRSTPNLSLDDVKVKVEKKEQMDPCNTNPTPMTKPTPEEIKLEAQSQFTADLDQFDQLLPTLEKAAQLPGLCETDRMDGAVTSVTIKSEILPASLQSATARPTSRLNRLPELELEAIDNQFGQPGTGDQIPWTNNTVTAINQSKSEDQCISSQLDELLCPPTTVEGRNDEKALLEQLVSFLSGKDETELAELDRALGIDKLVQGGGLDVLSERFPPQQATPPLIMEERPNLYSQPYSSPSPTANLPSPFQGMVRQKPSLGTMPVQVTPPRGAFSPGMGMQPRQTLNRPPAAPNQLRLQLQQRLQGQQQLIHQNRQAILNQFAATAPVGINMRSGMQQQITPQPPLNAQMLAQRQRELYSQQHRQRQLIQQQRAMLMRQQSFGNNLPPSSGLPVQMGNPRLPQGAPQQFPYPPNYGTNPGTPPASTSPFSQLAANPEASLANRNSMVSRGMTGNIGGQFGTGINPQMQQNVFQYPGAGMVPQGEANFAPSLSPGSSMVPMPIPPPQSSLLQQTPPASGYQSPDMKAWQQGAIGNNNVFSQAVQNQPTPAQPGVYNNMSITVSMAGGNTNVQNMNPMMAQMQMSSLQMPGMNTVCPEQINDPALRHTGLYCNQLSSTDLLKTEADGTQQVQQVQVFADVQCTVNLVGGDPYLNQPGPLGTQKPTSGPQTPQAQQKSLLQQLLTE
# Chain of Nuclear receptor coactivator 3 (Homo sapiens) (Q9Y6Q9 whole entry, looked up, the tested form may be a part): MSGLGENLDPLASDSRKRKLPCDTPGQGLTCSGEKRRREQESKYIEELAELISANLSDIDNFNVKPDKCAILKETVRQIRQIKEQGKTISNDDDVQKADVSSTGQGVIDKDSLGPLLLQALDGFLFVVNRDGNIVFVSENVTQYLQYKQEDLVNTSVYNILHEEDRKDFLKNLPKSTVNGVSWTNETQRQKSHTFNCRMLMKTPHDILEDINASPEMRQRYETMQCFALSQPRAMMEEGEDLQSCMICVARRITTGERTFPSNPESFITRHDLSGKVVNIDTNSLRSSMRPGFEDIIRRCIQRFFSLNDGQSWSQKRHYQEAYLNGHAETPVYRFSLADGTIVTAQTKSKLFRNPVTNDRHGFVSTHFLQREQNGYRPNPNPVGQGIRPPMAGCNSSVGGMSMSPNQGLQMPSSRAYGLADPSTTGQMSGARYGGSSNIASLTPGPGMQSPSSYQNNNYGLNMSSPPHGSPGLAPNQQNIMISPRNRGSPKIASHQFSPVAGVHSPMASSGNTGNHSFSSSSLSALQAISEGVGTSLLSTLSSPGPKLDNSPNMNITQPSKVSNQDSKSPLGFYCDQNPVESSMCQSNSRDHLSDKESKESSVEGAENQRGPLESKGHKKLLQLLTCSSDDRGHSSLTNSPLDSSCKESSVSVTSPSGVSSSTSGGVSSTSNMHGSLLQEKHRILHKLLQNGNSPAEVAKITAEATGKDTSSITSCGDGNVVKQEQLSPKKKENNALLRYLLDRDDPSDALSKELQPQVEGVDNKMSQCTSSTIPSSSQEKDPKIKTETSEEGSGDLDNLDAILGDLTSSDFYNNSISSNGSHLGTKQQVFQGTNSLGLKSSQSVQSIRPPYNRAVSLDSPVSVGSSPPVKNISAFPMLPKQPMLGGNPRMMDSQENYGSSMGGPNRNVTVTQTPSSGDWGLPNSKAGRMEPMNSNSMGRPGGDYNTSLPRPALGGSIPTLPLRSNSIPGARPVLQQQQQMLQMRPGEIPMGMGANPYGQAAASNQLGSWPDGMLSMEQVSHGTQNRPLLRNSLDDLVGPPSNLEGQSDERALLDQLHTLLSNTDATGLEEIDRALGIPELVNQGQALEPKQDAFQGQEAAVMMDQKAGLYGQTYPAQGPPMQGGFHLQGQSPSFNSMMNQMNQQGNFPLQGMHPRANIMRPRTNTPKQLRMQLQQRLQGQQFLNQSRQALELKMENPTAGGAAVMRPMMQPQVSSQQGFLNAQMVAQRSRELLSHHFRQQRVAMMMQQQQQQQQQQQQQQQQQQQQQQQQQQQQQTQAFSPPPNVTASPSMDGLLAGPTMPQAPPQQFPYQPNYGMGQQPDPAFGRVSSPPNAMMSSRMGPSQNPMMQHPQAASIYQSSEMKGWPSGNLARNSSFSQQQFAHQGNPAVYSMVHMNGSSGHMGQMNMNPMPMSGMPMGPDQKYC
compound,measurement,setting,value
CC(C)N(CC(=O)Nc1ccc(Cl)cc1C(F)(F)F)C(=O)CCl,inhibition,[1],44% (active)
same,inhibition,[2],35.6% (active)
same,inhibition,[3],25.9%
same,inhibition,[4],59.2% (active)
O=C(/C=C\Nc1ccc2c(c1)OCO2)c1ccccn1,inhibition,[1],22.5%
same,inhibition,[2],14.7%
same,inhibition,[3],29.3%
same,inhibition,[4],62% (active)
Cc1cccc(C)c1NS(=O)(=O)c1ccc(-c2cnc(C3CC3)o2)cc1,inhibition,[1],43.2% (active)
same,inhibition,[2],15.3%
same,inhibition,[3],2.97%
same,inhibition,[4],17.2%
Cc1noc(C)c1COC(=O)c1cccc(S(=O)(=O)N2CCCCCC2)c1,inhibition,[1],8.78%
same,inhibition,[2],20.2%
same,inhibition,[3],9.01%
same,inhibition,[4],13%
CC(C)C(=O)NC(c1ccco1)c1ccc2cccnc2c1O (stereo not given),inhibition,[1],32.7%
same,inhibition,[2],20.6%
same,inhibition,[3],-13.3%
same,inhibition,[4],8.96%
O=C(O)CCCCCN1C(=O)CSC1=S,inhibition,[1],-1.77%
same,inhibition,[2],2.06%
same,inhibition,[3],-0.37%
same,inhibition,[4],7.01%
Cc1ccc(-n2c(-c3ccc(Cl)cc3)c[n+]3c2CCC3)cc1,inhibition,[1],16.1%
same,inhibition,[2],21.9%
same,inhibition,[3],13.4%
same,inhibition,[4],18.6%
COC(=O)c1c(C)n(-c2ccc(OC)cc2)c2ccc(O)cc12,inhibition,[1],41.4%
same,inhibition,[2],24.1%
same,inhibition,[3],-4.83%
same,inhibition,[4],28.1%
Cc1ccc(C(=O)NNC(=O)CCCN2C(=O)/C(=C/c3ccccc3Cl)SC2=S)cc1,inhibition,[1],20.4%
same,inhibition,[2],21.8%
same,inhibition,[3],53.4% (active)
same,inhibition,[4],60.2% (active)
C=C(C(=O)c1ccccc1)C(C)C(=C)C(=O)c1ccccc1,inhibition,[1],44.4% (active)
same,inhibition,[2],33.4% (active)
same,inhibition,[3],53.9% (active)
same,inhibition,[4],51.8% (active)
CCCCn1c(CCl)nc2cc(S(=O)(=O)N3CCOCC3)ccc21,inhibition,[1],71.6% (active)
same,inhibition,[2],34.6% (active)
same,inhibition,[3],22%
same,inhibition,[4],64.1% (active)
CC(=O)/C(=C/c1ccccc1)C(=O)Nc1ccccc1C,inhibition,[5],5.97%
same,inhibition,[6],23.8%
O=C(c1ccccc1)c1sc(Nc2ccc3c(c2)OCO3)nc1-c1ccccc1,inhibition,[5],13.9%
same,inhibition,[6],18.1%
Cc1ccc(C)c(N2CCN(C(=O)CCCCCn3c(=S)[nH]c4ccc(N5CCOCC5)cc4c3=O)CC2)c1,inhibition,[1],60.6% (active)
same,inhibition,[2],73.1% (active)
same,inhibition,[3],69.7% (active)
same,inhibition,[4],60.8% (active)
same,inhibition,[7],15% (active)
same,inhibition,[8],90% (active)
CCC(=O)c1ccc(O)c(CC=C(C)C)c1,inhibition,[1],35.8%
same,inhibition,[2],23.9%
same,inhibition,[3],-16.9%
same,inhibition,[4],14.5%
COc1ccccc1C(c1nnnn1Cc1ccco1)N1CCN(c2cccc(C)c2C)CC1 (stereo not given),inhibition,[5],10.7%
same,inhibition,[6],5.76%
CCN(CC)c1ccc(/C=N/Nc2nc3ccccc3[nH]2)c(O)c1,inhibition,[5],-7.34%
same,inhibition,[6],3.82%
N#CC(C#N)=NNc1ccc2cn[nH]c2c1,inhibition,[5],14.6%
same,inhibition,[6],31.6% (active)
COc1ccc(Oc2nc3c(c(=O)n(C)c(=O)n3C)n2C)cc1,inhibition,[5],24.8%
same,inhibition,[6],16.6%
COc1ccc(CCNc2c3ccccc3nc3ccccc23)cc1OC,inhibition,[5],-6.86%
same,inhibition,[6],26.2% (active)
COCCN(C(=O)CCl)C(C(=O)NC1CCCCC1)c1ccccc1C (stereo not given),inhibition,[1],52.3% (active)
same,inhibition,[2],38.7% (active)
same,inhibition,[3],45.5% (active)
same,inhibition,[4],58.5% (active)
COc1ccc(NC(=O)/C(Cl)=C(/Cl)S(=O)(=O)Cc2ccccc2)cn1,inhibition,[1],-15.3%
same,inhibition,[2],8.74%
same,inhibition,[3],80.4% (active)
same,inhibition,[4],72.4% (active)
COc1ccc(CCNc2ncnc3c2[nH]c2cc(OC)c(OC)cc23)cc1OC,inhibition,[5],-33.2%
same,inhibition,[6],-14.5%
COc1cc(/C=C/C(=O)c2ccc3c(c2)OCCO3)cc(Br)c1OCC(=O)N(C)C,inhibition,[1],76.6% (active)
same,inhibition,[2],62.6% (active)
same,inhibition,[3],30.9%
same,inhibition,[4],50.3% (active)
COc1ccc(N(C(=O)CCl)C(C(=O)NCCc2ccccc2)c2cccs2)cc1Cl (stereo not given),inhibition,[1],46.4% (active)
same,inhibition,[2],41.7% (active)
same,inhibition,[3],29.9%
same,inhibition,[4],64.9% (active)
C/C(=N\NC(=O)Cc1ccc(Cl)cc1)c1ccccn1,inhibition,[5],-28.3%
same,inhibition,[6],23.3%
CS(=O)(=O)c1ccc(C(=O)OCC(=O)NC(=O)Cc2ccccc2)cc1,inhibition,[5],-5.88%
same,inhibition,[6],-3.13%
